This passage reports inhibition results from PubChem BioAssay AID488896 (Broad Institute, 2010).

Among all 320,000 compounds or so, about 3,100 (0.97%) were called active. What follows is part of a selection rich in actives, with near analogues and random picks from the rest. A number with no mark means an inactive call.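 How the source made its calls: active means mean replicate inhibition of at least 70% and a set share of replicates each scoring 70 or more; inconclusive means meets just one of the two criteria; inactive means fails both criteria.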

As usually defined, the inhibition is the drop in the measured response relative to a control, in per cent.

Sequence of Scavenger receptor class B member 1 (Mus musculus) (Q61009 whole entry, looked up): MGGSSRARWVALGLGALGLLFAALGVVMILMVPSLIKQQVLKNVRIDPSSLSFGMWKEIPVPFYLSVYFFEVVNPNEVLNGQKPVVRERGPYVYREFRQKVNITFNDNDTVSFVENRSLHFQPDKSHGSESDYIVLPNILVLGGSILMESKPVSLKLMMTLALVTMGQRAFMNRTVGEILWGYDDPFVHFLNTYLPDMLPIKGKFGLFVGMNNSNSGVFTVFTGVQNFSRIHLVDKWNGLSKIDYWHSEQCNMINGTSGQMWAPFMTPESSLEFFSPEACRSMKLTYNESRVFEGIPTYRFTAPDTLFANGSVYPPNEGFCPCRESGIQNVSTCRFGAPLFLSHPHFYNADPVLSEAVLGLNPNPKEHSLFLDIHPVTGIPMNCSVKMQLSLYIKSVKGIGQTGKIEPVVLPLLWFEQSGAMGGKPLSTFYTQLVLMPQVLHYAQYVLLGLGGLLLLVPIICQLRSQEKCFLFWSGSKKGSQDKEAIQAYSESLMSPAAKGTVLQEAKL

The assay has as its target Scavenger receptor class B member 1 (Mus musculus) (UniProt Q61009). Description: mouse SR-BI DiI-HDL uptake blockers – ldlA[mSR-BI] cells, fluorescence, single point, primary screen (AID 488896).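 Further: 0% = median of neutral control wells and 100% = median of positive control wells.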 To be noted: ldlA[mSR-BI] CHO cells, 3 h, at 12.5 µM, active compounds read high.
Consider `CC(=O)OC1C2(CC3N4C(=O)C5(CO)SSC4(CC31O)C(=O)N5C)OC(C)C(C)(C)C2=O` (stereo not given), for which the inhibition was 106% (active).

`CC1=CC(=Cc2sc3ccccc3[n+]2C)C=C(C)O1`: the inhibition was -1%.

Turning to `CC12CCC(O)CC1CCC1C2CCC2(C)C(C(=O)CC(O)C(F)(F)F)CCC12` (stereo not given), the inhibition is 13.2%.

For the compound `COC1C(O)C(C)OC(OC2CCC3(C=O)C(CCC4C3CCC3(C)C(C5=CC(=O)OC5)CCC43O)C2)C1O` (stereo not given), the inhibition was 0.038%.

Take `CC(=O)c1ccc(OC(NC(=O)Cc2ccccc2)C(Cl)(Cl)Cl)cc1` (stereo not given): the inhibition was 92.8% (active).

As to `O=C(c1ccccc1)C(O)(CN1CCCCC1)c1ccccc1` (stereo not given), the inhibition is -5.67%.

For `CC(=O)Cc1ccc(OC(C)C)cc1`, the inhibition was -1.27%.

On to `CCOP(=O)(OCC)C(NC(=O)c1ccc(OC)cc1)C(Cl)(Cl)Cl` (stereo not given), for which the inhibition is 6.36%.

Take `CN(C)CC1Oc2ccccc2OC1(O)c1ccccc1` (stereo not given): the inhibition is 1.39%.

For `CCC(C)(O)C(=O)OC1C(=O)OC2CC3C(C)=CC(=O)C(O)C3(C)C3C4(O)OCC23C1C(C)C4O` (stereo not given), the inhibition is -10.3%.
